Vaccinia mCherry: inhibitors of vaccinia virus infection (mCherry reporter signal); Vaccinia virus mCherry reporter infection, fluorescence; Potency, µM (titrated, usually from 36.5 µM), actives largely listed as inhibitors; actives 0.63% (n = 310,000); AID 720579; calls by dose curve; tested in A549 cells; also: nearly all actives have a fitted effect of over 35% in size
HCMV antiviral: blocks human cytomegalovirus replication; activity change, negative = inhibition, % at 57.5 µM; actives 4.5% (n = 410,000); AID 1259415; HFF cells, HCMV-luciferase reporter, 72 h; stronger effect = lower value; in the data active = activity change below about -60%; inconclusive = no clear call, values can overlap the other calls; inactive = above about -39%
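Screen run at 2 compound doses on HFFs infected with reporter HCMV, MOI 1 PFU/cell. Luciferase activity from cell lysates at 72 h post infection gave inhibition relative to buffer-only and Salinomycin wells.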
Vaccinia Venus: inhibitors of vaccinia virus (Venus reporter); Potency, µM (titrated, usually from 36.5 µM), hits mostly inhibitors; Vaccinia virus Venus reporter expression, fluorescence; actives 0.46% (n = 330,000); AID 720580; calls by dose curve; tested in A549 cells; also: nearly all actives have a fitted effect of over 30% in size
LmPK inh: LmPK (Leishmania mexicana) enzyme inhibition | Potency, µM (top dose mostly 57.5 µM), actives largely listed as inhibitors | actives 0.37% (n = 290,000) | Q27686 | purified LmPK, Kinase-Glo ATP luminescence, 1 h
Target sequence (Q27686 whole entry, looked up): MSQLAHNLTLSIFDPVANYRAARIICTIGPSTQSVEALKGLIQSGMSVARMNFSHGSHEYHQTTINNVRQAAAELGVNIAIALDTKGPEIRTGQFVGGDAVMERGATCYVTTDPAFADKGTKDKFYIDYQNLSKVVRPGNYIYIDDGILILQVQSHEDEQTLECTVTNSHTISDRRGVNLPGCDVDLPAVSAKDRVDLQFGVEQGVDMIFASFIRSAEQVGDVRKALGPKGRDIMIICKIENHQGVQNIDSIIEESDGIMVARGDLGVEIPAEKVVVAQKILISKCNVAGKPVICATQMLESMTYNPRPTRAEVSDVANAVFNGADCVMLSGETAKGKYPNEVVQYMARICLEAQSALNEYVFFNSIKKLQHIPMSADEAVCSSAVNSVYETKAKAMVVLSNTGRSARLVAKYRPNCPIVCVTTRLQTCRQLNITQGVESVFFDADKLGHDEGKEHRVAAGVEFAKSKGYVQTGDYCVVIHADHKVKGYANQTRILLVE
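Purified LmPK (0.1 nM) converted ADP (0.1 mM) to ATP with PEP (0.5 mM) in imidazole buffer pH 7.2 with KCl and MgCl2, 1 h at room temperature. ATP was read by Kinase-Glo luminescence; data normalized to uninhibited and no-enzyme controls.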
Tb PYK inh: T. brucei pyruvate kinase inhibition; AID 624173; TbPYK enzyme, Kinase-Glo Plus ATP luminescence, 45 min; Q57TT1; Potency, µM (highest dose often 76.8 µM), hits mostly inhibitors; actives 0.12% (n = 410,000); also: nearly all actives have a fitted effect of over 50% in size
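Luminescence from Kinase-Glo Plus, added after a 45-minute room-temperature reaction, served as the end-point read-out. The enzyme and substrate were preincubated with compound before ADP (130 uM final) initiated turnover. Concentration-effect curves came from normalized qHTS data.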
A number is an active result; – = inactive; ? = inconclusive; · = no result given; [ ] = remark or other dose. A selection: hits, their analogues and other compounds. The true share with any hit is near 5%. Unless noted, calls follow the shape of the dose curve; as a rule, active = well fitted curve in the direction sought with a large enough effect; inconclusive = small, poorly fitted or top-dose-only effect, or another doubt; inactive = no such curve, though single readings can be large; an effect the other way counts as inactive or inconclusive.

SMILES	Vaccinia mCherry	HCMV antiviral	Vaccinia Venus	LmPK inh	Tb PYK inh
c1ccc(CN=C(NCc2ccccc2)NCc2ccccc2)cc1	–	–	–	·	–
COc1ccc(C(=O)c2cnc3ccc(C)cc3c2S(=O)(=O)c2ccccc2)cc1	–	-98.2	–	·	–
CC(C)(C)c1ccc(-c2nnc(SCC(=O)Nc3sc4c(c3C#N)CCCC4)o2)cc1	–	-102	–	–	–
CCOC(=O)C1(CC2CCCCO2)CCN(C(=O)Nc2ccccc2CC)CC1 (stereo not given)	·	-65	·	–	–
COc1ccccc1C(=O)COC(=O)C1CCN(S(=O)(=O)c2ccc(C)c(C)c2)CC1	–	–	–	·	–
COc1cc2c(c(OC)c1OC)-c1ccc(C(=O)O)cc1[C@@H](NC(C)=O)CC2	·	–	·	·	–
NS(=O)(=O)c1ccc(NC(=O)CN2CCN(S(=O)(=O)/C=C/c3ccccc3)CC2)cc1	–	-100	–	–	–
CC(=O)N1N=C(c2ccco2)CC1c1cccs1 (stereo not given)	–	–	–	–	–
O=C(NCCn1cc(SCc2cccc(F)c2)c2ccccc21)c1cccc(C(F)(F)F)c1	?	-92.2	?	·	–
COc1ccc(C(C)=O)cc1CC(=O)N(Cc1ccccc1)c1ccccc1	–	–	–	–	–
Cc1cccc2cc(CN(Cc3cccs3)C3(c4nnnn4C4CCCC4)CCCC3)c(=O)[nH]c12	·	-70	–	–	–
COc1cc(/C=C2/SC(=S)N(Cc3ccccc3)C2=O)ccc1OCC(=O)O	–	–	–	–	–
CCCS(=O)(=O)Nc1ccc(Nc2c3ccccc3nc3ccccc23)c(OC)c1	?	-76	?	·	–
CC(NC(=O)CCNC(=O)c1ccco1)c1ccc(F)cc1 (stereo not given)	·	·	·	–	–
CSCC[C@H](NC(=O)[C@@H]1Cc2ccccc2CN1)C(=O)NC1CCCC1	·	–	·	–	–
COc1ccc(CCNC(=O)c2cc3c(=O)[nH]c4ccc(C)cc4c3s2)cc1OC	–	–	–	·	–
CCc1cc(C(=O)N2CCc3c([nH]c4ccccc34)C2c2ccc(OC)cc2F)no1 (stereo not given)	11µM	-64	–	–	–
CCn1c2ccccc2c2cc(NC(=O)COC(=O)c3ccc(O)cc3)ccc21	11µM	–	?	·	–
COc1ccc(/C=N/NC(=O)c2ccc(-c3ccccc3)cc2)cc1O	–	-60	–	–	–
COc1cccc(Cc2nc3ccccc3nc2SCC(=O)Nc2cccc(C)c2)c1	–	–	–	·	–
Cc1ccccc1-n1c(/C=C/c2ccccc2F)nc2ccccc2c1=O	–	-85	–	·	–
O=C(COc1coc(CN2CCN(c3ccccc3)CC2)cc1=O)Nc1ccc(F)cc1	–	-83	–	·	–
Cc1cc(C)nc(N/N=C/c2ccccc2)n1	·	–	·	–	–
CN(C)c1cccc(C(=O)NCc2ccccc2)c1	–	–	–	–	–
CCCCc1ccc(-n2nc3ccc(NC(=O)c4cc5ccccc5o4)cc3n2)cc1	–	-82	–	·	–
SMILES	Vaccinia mCherry	HCMV antiviral	Vaccinia Venus	LmPK inh	Tb PYK inh
COc1ccc(N(C(=O)c2ccco2)C(C(=O)NC2CCCC2)c2cccs2)cc1OC (stereo not given)	–	–	–	–	–
FC(F)(F)c1cc(-c2ccccc2)nc(-n2cc(Cl)cn2)n1	·	-60.1	·	–	–
Cc1ccc(OCCCCN(C)Cc2ccccc2)c(Br)c1	?	–	?	–	–
CC1(C)Cc2c(sc3ncn(N)c(=N)c23)CO1	–	–	–	–	–
CC1(C(=O)Nc2ccc3[nH]ncc3c2)CCN1C(=O)C1(c2ccccc2)CC1 (stereo not given)	–	-98	–	·	–
Nc1cccc(S(=O)(=O)N2CCOCC2)c1	–	·	–	·	·
CC(=O)Oc1ccc2ccccc2c1C(NC(=O)Cc1ccccc1)c1ccc(Cl)cc1 (stereo not given)	28.2µM	–	?	–	–
CCCCC(=O)NC(c1ccco1)c1c(O)ccc2ccccc12 (stereo not given)	–	–	–	–	–
Cc1cc(C(=O)CSc2nc3ccccc3o2)c(C)n1CC1CCCO1 (stereo not given)	·	-69.8	–	–	–
O=C(CSc1ccsc1[N+](=O)[O-])N1CCN(c2ccccn2)CC1	?	-67.8	–	–	–
COc1ccc(-c2cc(C(F)(F)F)nc(N)n2)cc1	–	–	–	–	–
CCc1ccccc1NC(=O)CSc1ccsc1[N+](=O)[O-]	–	-65.9	–	–	–
Cc1ccc(N(C)C(=O)c2noc3c2CCCCC3)cc1C	–	–	–	·	–
CCCCNS(=O)(=O)c1ccc(S(=O)(=O)NCc2ccncc2)cc1	?	-72	–	–	–
COc1ccc(OCc2n(CC(=O)OC3CC(C)CCC3C(C)C)c3ccccc3[n+]2C)cc1 (stereo not given)	–[7.34 µM]	-103	–[7.34 µM]	–	–
Cc1ccc(S(=O)(=O)c2nnn3c2nc(NCc2ccc4c(c2)OCO4)c2sccc23)cc1C	?	–	?	·	–
CCN(CC)CCn1c(NCc2ccc(OC)cc2)nc2ccccc21	·	-100.3	·	–	–
COc1ccccc1CC(=O)Nc1ccc2nc(Nc3cccc(C(F)(F)F)c3)cc(C)c2c1	?	-67.2	?	·	–
CCCOc1ccc(C(=O)N(Cc2cccs2)C2CCS(=O)(=O)C2)cc1 (stereo not given)	–	–	–	–	–
Cn1c2c(c(=O)n(C)c1=O)C(NS(=O)(=O)c1ccccc1)(C(F)(F)F)C(=O)N2 (stereo not given)	–	–	–	–	–
O=S(=O)(CCSc1ccc(C(F)(F)F)cn1)c1ccccc1	·	-60.3	·	–	–
C1CCN2CC3CC(CN4CCCC[C@@H]34)[C@H]2C1	–	–	–	·	–
O=S(=O)(CS(=O)(=O)c1ccc(Br)cc1)c1ccc(Br)cc1	·	–	·	·	·
COc1cc(OC)cc(-c2cc3nc4c(c(N5CCN(c6cnccn6)CC5)n3n2)CCCC4)c1	·	–	·	·	·
Cc1ccc(-c2n[nH]c(=S)n2/N=C/c2cccn2C)cc1	–	?	–	7.94µM	5.01µM
SMILES	Vaccinia mCherry	HCMV antiviral	Vaccinia Venus	LmPK inh	Tb PYK inh
O=C(NNC(=O)c1ccccc1Br)c1ccc(Cl)cc1	–	–	–	–	–
CCN(CC)c1cccc(OCC(=O)N2c3ccccc3CC2C)c1 (stereo not given)	·	-76.9	·	·	–
CCCCOc1ccc(/C=C/C(=O)Nc2ccc([N+](=O)[O-])cc2C)cc1	–	–	–	–	–
CC(=O)NC(Nc1nc2c(s1)CCCC2)(C(F)(F)F)C(F)(F)F	–	–	–	–	–
O=C1CSc2ccc(S(=O)(=O)NCc3ccccc3Cl)cc2N1	·	-60.0	·	–	–
Cc1cccc(OCCNc2ccc(C(F)(F)F)cc2[N+](=O)[O-])c1	–	–	–	–	–
S=C(Nc1ccc2nsnc2c1)NC1CCCCC1	–	-61.6	–	–	–
O=C(O)c1ccccc1SSc1ccccc1C(=O)O	–	–	–	–	–
COc1cc(/C=C2/CCC/C(=C\c3cc(O)c(OC)c(Cl)c3)C2=O)cc(Cl)c1O	·	-100	·	–	–
CC(=O)Nc1ccc(S(=O)(=O)NCCC(=O)Nc2cccc(Cl)c2)cc1	–	–	–	–	–

Bioassay records deposited in PubChem BioAssay by National Center for Advancing Translational Sciences (NCATS).
